Experimental data: PubChem BioAssay (NCATS)
Records with an inconclusive call do not appear. Active and inactive are the calls of the source. The call rests on the fitted dose curve; in most records, active means well fitted inhibition curve with a large enough effect; inconclusive means small, poorly fitted or top-dose-only effect; inactive means flat fitted curve, though single readings scatter.

Legend:
CRL-7250 = normal cell line; experiment: Cytotoxic Profiling of Annotated Libraries Using Quantitative High-Throughput Screening (AID 1296008); conditions: Five cell lines viability, CellTiter-Glo ATP luminescence, 48-72 h; max response: stronger effect = lower value; on max response: on the % scale 0 is the no-effect control and ±100 the full control effect
Method in brief: (§1)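 Cells exposed to compounds for 48 or 72 hr at 37 degrees Celsius. Viability read as ATP-coupled luminescence with CellTiter-Glo after 10 min at room temperature.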

HaCat [1] = experiment: as above; conditions: Five cell lines viability, CellTiter-Glo ATP luminescence, 48-72 h; max response: stronger effect = lower value
Method in brief: as §1

KB-3-1 = experiment: as above; conditions: Five cell lines viability, CellTiter-Glo ATP luminescence, 48-72 h; max response: stronger effect = lower value
Method in brief: as §1

NIH3T3 = experiment: as above; conditions: Five cell lines viability, CellTiter-Glo ATP luminescence, 48-72 h; max response: stronger effect = lower value
Method in brief: as §1

HACAT [2] = experiment: qHTS assay to identify novel small-molecules to repurpose for Merkel cell carcinoma treatment (AID 1296009); conditions: MCC and control cell lines, CellTiter-Glo viability, 72 h; at 44.8 µM (top of the series) unless noted
Method in brief: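 CellTiter-Glo luminescence after 72 hr compound exposure at 37 degree celsius gave cell viability. Libraries NPC and MIPE were run as 8- and 11-point dose responses; RLUs normalized to DMSO (negative) and no-cell (cytotoxicity) controls.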

Measured: max response
Further: nearly all actives have a fitted effect of over 60% in size.

CCNC1(C(N)=O)CCN(c2ncnc3c2nc(-c2ccccc2Cl)n3-c2ccc(Cl)cc2)CC1
inactive: CRL-7250 | HaCat [1] | KB-3-1 6.15% | NIH3T3 -1.7% | HACAT [2]

COc1ccc2c(NC(=O)Nc3cccc(C(F)(F)F)n3)ccnc2c1
inactive: CRL-7250 -17.8% | HaCat [1] | KB-3-1 | NIH3T3 -6.75% | HACAT [2]

CCCNCCc1ccc(NS(=O)(=O)c2ccc(OC(F)(F)F)cc2)cc1
inactive: CRL-7250 -2.99% | HaCat [1] | KB-3-1 -2.39% | NIH3T3 | HACAT [2]

CCCN1CCC=C(c2cc(-c3ccc(C)cc3)no2)C1
inactive: CRL-7250 | HaCat [1] | KB-3-1 9.64% | NIH3T3 | HACAT [2]

Cc1cccc(N2CCN(C(=O)c3cc(S(=O)(=O)N(C)C)ccc3N3CCCC3)CC2)c1C
inactive: CRL-7250 -10.2% | HaCat [1] | KB-3-1 | NIH3T3 -5.43% | HACAT [2]

CC1(C)CCCC2(C)C1C(OC(=O)/C=C/C=C/C=O)C=C1COC(=O)C12O (stereo not given)
inactive: CRL-7250 -21.2% | HaCat [1] | KB-3-1 | NIH3T3 -7.98% | HACAT [2] inactive [at 17.4 µM]

CC1(C)Oc2ncnc(N)c2N=C1c1ccc(C23CCC(CC(=O)O)(CC2)CC3)cc1
inactive: CRL-7250 1.74% | HaCat [1] | KB-3-1 -2.56% | NIH3T3 -15.7% | HACAT [2]

COc1ccc([C@H](Cc2ccncc2)c2ccccc2)cc1OC1CCCC1
inactive: CRL-7250 -5.35% | HaCat [1] | KB-3-1 -4.42% | NIH3T3 -22.8% | HACAT [2]

CC(C)(C)c1ccc2c(c1)CC[C@H]2NC(=O)Nc1cccc2[nH]ncc12
inactive: CRL-7250 -3.64% | HaCat [1] | KB-3-1 -1.56% | NIH3T3 | HACAT [2]
